PMC12136788
Positions count from the first letter of the chain named. In all, about 24,000 sequences were measured (“enrichment r”: median about 0.99, highest 2% from about 3.7 on). What follows is part of a selection rich in the highest values, with near analogues and random picks from the rest.

T1: UNK ZnF1-3 (human, UniProt Q9C0B0 31-174)
T1 sequence: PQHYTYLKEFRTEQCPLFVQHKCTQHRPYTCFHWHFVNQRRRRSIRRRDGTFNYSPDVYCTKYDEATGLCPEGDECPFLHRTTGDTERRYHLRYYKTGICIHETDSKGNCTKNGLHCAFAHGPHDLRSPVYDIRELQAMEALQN

B1: chr11:46405157:46405158:+_ENSG00000110492_ENST00000395566|hu_hu|hu_hu_hu_mus_False|78_78 (ssRNA)
RNA: GGGAGUUCUACAGUCCGACGAUCCCCUCCCCACUUUGGGCACUUGGUGUGGGCGUGAAGGCAGGGCCGUGAUUGACAGAGCUGACAGGAAGACAAAAGGCACUGGUGGGUUAUAUCUUGGGCCUGUGGGAGAGGAGGGCUCCGCAACAGAGGAUUGAGCAUCA
B2: 52873384_52873592_4094_CDS_ENSMUSG00000035247_ENSMUST00000042052|mouse|control|control (ssRNA)
RNA: GGGAGUUCUACAGUCCGACGAUCCACCAGGCGCCUCUGCCUUCUAAGAUUAGCUUCUGCUUCUUUAGCUGCUUUCCCUAGUUGGUCUUCGCACACGCCAUUCACAGUGCCAUAGAGUUCAAAGCCGGAGAGCGAGAGGUAGUGCAACAGAGGAUUGAGCAUCA
B3: chr7:149838072:149838073:-_ENSMUSG00000048583_ENSMUST00000000033|mus_hu|motif|central (ssRNA)
RNA: GGGAGUUCUACAGUCCGACGAUCUCACUGCCCCCCUGUUACAUGGGGGGGGGGUUUAAUUUGGUUUCUGAGCGCAUAAAGCGGAGGAGGGGUAAAAAAAAAACAAAAAAAAAAAAAAAAGGAAAAAUGCCCCAAGAAACAAAGCAACAGAGGAUUGAGCAUCA
B4: chr7:149838072:149838073:-_ENSMUSG00000048583_ENSMUST00000000033|mus_hu|FALSE|FALSE (ssRNA)
RNA: B3 RNA with G82U, G83A
B5: 19964410_19964530_1467_3pUTR_ENSMUSG00000020152_ENSMUST00000000137|mouse|control|control (ssRNA)
RNA: GGGAGUUCUACAGUCCGACGAUCUCUAAAUGCCUACAAAGAAAGAAACAGAGCAGCAGCAACCCCUUGCCCUGGUAAUGUCUGCAAAGAUUUGGUAGCCUUAAACAACCAGAUUUACCCAUAUUAACAAGAAUUUAGCAAUGCCAACAGAGGAUUGAGCAUCA
B6: chr1:183098298:183098299:+_ENSMUSG00000062169_ENSMUST00000134115|mus_hu|FALSE|FALSE (ssRNA)
RNA: GGGAGUUCUACAGUCCGACGAUCUAUAAACAUGGCACCUUUCUGAUUUGCUUAGCCUCAGCAAGCCUGAUGUACUGUAAACUGACAGCCCAAAGGCUCUCUCAACUGCAUGAGUCACUGUUUUGGUUACUAAGAAUAUCUGAACAACAGAGGAUUGAGCAUCA
B7: chr13:112505112:112505113:+_ENSMUSG00000032727_ENSMUST00000109272|mus_mus|FALSE|FALSE (ssRNA)
RNA: GGGAGUUCUACAGUCCGACGAUCCAUAAAGGAUUCGGGGACAGCAAUGCCCAUCUUCAAUCUCUUUGCUGGUCUUUCGGAUUCUUCGCUGCACAUGGGGUUUAACUCUGAGUGAUAAAAUCCAGUCUCAAAUAAAUUAAAACACAACAGAGGAUUGAGCAUCA
B8: chr8:4269914:4269915:-_ENSMUSG00000002949_ENSMUST00000149827|mus_mus|motif|central (ssRNA)
RNA: GGGAGUUCUACAGUCCGACGAUCCUUCUUGGCCUCAUCUCGGAACUUUUUUAUACUUUCUUUCAUCUCUUUGUUUUUGGCGGAUUCUUGUUUGAUGUUAUCUAGCAAGCCUGACAAAAACCCUUUUCUGCUCCCAGAAGAAUACAACAGAGGAUUGAGCAUCA
B9: 19721883_19722003_1295_CDS_ENSMUSG00000050428_ENSMUST00000053109|mouse|control|control (ssRNA)
RNA: GGGAGUUCUACAGUCCGACGAUCAGGGCUCACUGUCAGGCACACAGUCUCUUCCUUCACGUUCUUGGUGCCAUCUUUGCCAAAGAAGAUGCACGCAUCCACUACACCUGUUACCACCACAUCUACAUGGAAUCCUGAUGCACCCAACAGAGGAUUGAGCAUCA
B10: chr18:56819859:56819860:+_ENSG00000166562_ENST00000588875|hu_mus|hu_hu_hu_mus_True|18_38 (ssRNA)
RNA: GGGAGUUCUACAGUCCGACGAUCAACCUUGAUUACUCUGUGAACUAUCGGAAUGUCUCUUCCUUCAACCUUAAAAACAACUAUUUCACCAGCUCUGAUUGGGUCUUCCCGGAAAUUUGUGAGGAACAGCAGAUCUCCUCUGUGCAACAGAGGAUUGAGCAUCA
B11: chr6:128323885:128323886:+_ENSMUSG00000001517_ENSMUST00000073316|mus_mus|motif|central (ssRNA)
RNA: GGGAGUUCUACAGUCCGACGAUCAGGGUCCUCCUCCAGGCCAGGGAAACUGAUGUCUAGAAGGAUCUUGCUGAGGCGGUCAUUCAUUGUGUCCAGGACAAGGCCUUCUGUGAGAGAACGGUUGGCUGAAAGGCUGGGAAUCUGCAACAGAGGAUUGAGCAUCA
B12: chr12:48459454:48459455:-_ENSG00000079387_ENST00000551330|hu_mus|motif|central (ssRNA)
RNA: GGGAGUUCUACAGUCCGACGAUCUGCUUUCUGCUCUUCAAUCCGGCGCAAUCUUUCCCGAGCUCGAGAGUCAUAAACGCGGGUUAAUUCUUUGAUCCAUAGCUCUGCCUGGAAGAACGUAGGGCUGGAAGCUGGAGUCUGAGACAACAGAGGAUUGAGCAUCA
B13: 55347689_55347809_2221_3pUTR_ENSMUSG00000021488_ENSMUST00000099490|mouse|control|control (ssRNA)
RNA: GGGAGUUCUACAGUCCGACGAUCACUCAGCAGUUUCAGGCUCCAUUGUCUUGGUAGAACCCAUUAAAUGGUCUGCAUGGGAAUUAGUAAUGAGGGAUUUCUGUUUCUCUUUUAUCCUGUUUGUGACAGGAUAUCUAGAAUACUCAACAGAGGAUUGAGCAUCA
B14: chr3:122152592:122152593:-_ENSG00000114030_ENST00000344337|hu_mus|motif|central (ssRNA)
RNA: GGGAGUUCUACAGUCCGACGAUCAUUUGUGAUGGCCCAAGCAGCUUCCUUCCUUGUCCGGAACUCUGCUGUUUGCAAUAUACGGAUAAGAGCUGGGAACAUGUUAGCAUCUAUCACAGUCUGGAUCUGUGCCCUAUUUCCAGCCAACAGAGGAUUGAGCAUCA
B15: chr17:60770872:60770873:+_ENSG00000011028_ENST00000303375|hu_hu|hu_hu_hu_mus_True|68_68 (ssRNA)
RNA: GGGAGUUCUACAGUCCGACGAUCUCUUUAAAAAAAAAAAAAAAAAGACAAACAAUAAUAGCACAUUAUUUAAAAAAAGAACUACAAUAGAGGGUCCGCUUUGAGUUUUUGUUCACAUCGUCCUGCACUGGGACACGGGGACUGCAACAGAGGAUUGAGCAUCA
B16: chr17:60770872:60770873:+_ENSG00000011028_ENST00000303375|hu_hu|hu_hu_hu_mus_True|18_68 (ssRNA)
RNA: B15 RNA with U117A, G119A, C121U, C122G, G124C, A126C
B17: chr17:60770872:60770873:+_ENSG00000011028_ENST00000303375|hu_hu|hu_hu_hu_mus_True|58_68 (ssRNA)
RNA: B15 RNA with A77U, G78C, A86G
B18: chr17:60770872:60770873:+_ENSG00000011028_ENST00000303375|hu_hu|hu_hu_hu_mus_True|28_68 (ssRNA)
RNA: B15 RNA with U107G, U109C, G110C, U111A, C113G, A114U, C115U, A116C
B19: chr17:60770872:60770873:+_ENSG00000011028_ENST00000303375|hu_hu|hu_hu_hu_mus_True|1_68 (ssRNA)
RNA: B15 RNA with G137A, G138C, G139C, C141G, U142G, G143A
B20: chr17:60770872:60770873:+_ENSG00000011028_ENST00000303375|hu_hu|hu_hu_hu_mus_True|1_18 (ssRNA)
RNA: GGGAGUUCUACAGUCCGACGAUCUCUUUAAAAAAAAAAAAAAAAAGACAAACAAUAAUAGCACAUUUCGAGAAUCAAGAACUACAAUAGAGGGUCCGCUUUGAGUUUUUGUUCACAACAUUGUCCCCUGGGACACGACCAGGACAACAGAGGAUUGAGCAUCA
B21: chr17:60770872:60770873:+_ENSG00000011028_ENST00000303375|hu_hu|hu_hu_hu_mus_True|1_38 (ssRNA)
RNA: GGGAGUUCUACAGUCCGACGAUCUCUUUAAAAAAAAAAAAAAAAAGACAAACAAUAAUAGCACAUUUCGAGAAUCAAGAACUACAAUAGAGGGUCCAUGUCUUCGAUUUGUUCACAUCGUCCUGCACUGGGACACGACCAGGACAACAGAGGAUUGAGCAUCA
B22: chrX:71482573:71482574:-_ENSMUSG00000031328_ENSMUST00000144429|mus_hu|FALSE|FALSE (ssRNA)
RNA: GGGAGUUCUACAGUCCGACGAUCCUGCCACUGAGAAAGGGCUCUUAGGGAUGGGAUCCCCUCCAUAAGUGACAUUGACGCCUACUGGACCCUGCUGGACAGGCGUGUACUUGACUGUGUAGGUGUUGUCAUGGUGGUCGAUGACAACAGAGGAUUGAGCAUCA

biological target: T1, UNK ZnF1-3; experiment: nsRBNS (natural sequence RNA bind-n-seq); RBNS binding buffer (assumed for nsRBNS): 25 mM Tris pH 7.5, 150 mM KCl, 3 mM MgCl2, 0.01% Triton X-100, 500 ug/ml BSA, 20 U/ml SUPERase-In, 4 C; UNK is unkempt and MSI1 is Musashi-1; names of the RNAs are library labels; protein concentration not given here; high values mean tight binding

Binder	binding signal [enrichment R]
B1	2.23
B2	1.03
B3	22.9
B4	12.2
B5	1.74
B6	0.858
B7	1.01
B8	0.472
B9	1.01
B10	0.803
B11	1.01
B12	1.03
B13	0.567
B14	0.808
B15	4.87
B16	4.47
B17	4.95
B18	4.92
B19	3.57
B20	3.43
B21	2.39
B22	0.8
